# Measured values as given in the supplement of paper PMC4466140.
# Biological target: AgAbp1
# Experiment: SPOT peptide array binding signal intensity (averaged, normalized) (arbitrary units (background-subtracted, floor 0; scale differs between SH3 domains)); higher = stronger binding of the SH3 domain to the peptide
# How it was run: (§1)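 GST-SH3 fusions from four yeast species, purified on glutathione Sepharose, were incubated at 10 μg/ml overnight at 4°C on membranes of synthetic 15-mer peptides in which cysteines were replaced with serines. Binding signal is the normalized, background-subtracted spot intensity averaged over replicates, in domain-specific arbitrary units.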
row,Binder,SPOT peptide array binding signal intensity
1,VYTRTAFQIPGDDKI,≤ 0

# Biological target: AgBbc1
# Experiment: as above
# How it was run: as §1
row,Binder,SPOT peptide array binding signal intensity
1,VYTRTAFQIPGDDKI,≤ 0

# Biological target: AgBem1-D1
# Experiment: as above
# How it was run: as §1
row,Binder,SPOT peptide array binding signal intensity
1,VYTRTAFQIPGDDKI,≤ 0

# Biological target: AgBzz1-D1
# Experiment: as above
# How it was run: as §1
row,Binder,SPOT peptide array binding signal intensity
1,VYTRTAFQIPGDDKI,29

# Biological target: AgBzz1-D2
# Experiment: as above
# How it was run: as §1
row,Binder,SPOT peptide array binding signal intensity
1,VYTRTAFQIPGDDKI,20

# Biological target: AgCyk3
# Experiment: as above
# How it was run: as §1
row,Binder,SPOT peptide array binding signal intensity
1,VYTRTAFQIPGDDKI,0.5

# Biological target: AgFus1
# Experiment: as above
# How it was run: as §1
row,Binder,SPOT peptide array binding signal intensity
1,VYTRTAFQIPGDDKI,≤ 0

# Biological target: AgHof1
# Experiment: as above
# How it was run: as §1
row,Binder,SPOT peptide array binding signal intensity
1,VYTRTAFQIPGDDKI,10

# Biological target: AgHse1
# Experiment: as above
# How it was run: as §1
row,Binder,SPOT peptide array binding signal intensity
1,VYTRTAFQIPGDDKI,≤ 0

# Biological target: AgLsb1
# Experiment: as above
# How it was run: as §1
row,Binder,SPOT peptide array binding signal intensity
1,VYTRTAFQIPGDDKI,474

# Biological target: AgLsb4
# Experiment: as above
# How it was run: as §1
row,Binder,SPOT peptide array binding signal intensity
1,VYTRTAFQIPGDDKI,≤ 0

# Biological target: AgMyo5
# Experiment: as above
# How it was run: as §1
row,Binder,SPOT peptide array binding signal intensity
1,VYTRTAFQIPGDDKI,≤ 0

# Biological target: AgNbp2
# Experiment: as above
# How it was run: as §1
row,Binder,SPOT peptide array binding signal intensity
1,VYTRTAFQIPGDDKI,≤ 0

# Biological target: AgRvs167
# Experiment: as above
# How it was run: as §1
row,Binder,SPOT peptide array binding signal intensity
1,VYTRTAFQIPGDDKI,0.333

# Biological target: AgSho1
# Experiment: as above
# How it was run: as §1
row,Binder,SPOT peptide array binding signal intensity
1,VYTRTAFQIPGDDKI,≤ 0

# Biological target: AgSla1-D1-D2
# Experiment: as above
# How it was run: as §1
row,Binder,SPOT peptide array binding signal intensity
1,VYTRTAFQIPGDDKI,≤ 0

# Biological target: AgSla1-D3
# Experiment: as above
# How it was run: as §1
row,Binder,SPOT peptide array binding signal intensity
1,VYTRTAFQIPGDDKI,≤ 0

# Biological target: CaAbp1-D1
# Experiment: as above
# How it was run: as §1
row,Binder,SPOT peptide array binding signal intensity
1,VYTRTAFQIPGDDKI,≤ 0

# Biological target: CaAbp1-D2
# Experiment: as above
# How it was run: as §1
row,Binder,SPOT peptide array binding signal intensity
1,VYTRTAFQIPGDDKI,≤ 0

# Biological target: CaBbc1
# Experiment: as above
# How it was run: as §1
row,Binder,SPOT peptide array binding signal intensity
1,VYTRTAFQIPGDDKI,3

# Biological target: CaBem1-D1
# Experiment: as above
# How it was run: as §1
row,Binder,SPOT peptide array binding signal intensity
1,VYTRTAFQIPGDDKI,≤ 0

# Biological target: CaBzz1-D1
# Experiment: as above
# How it was run: as §1
row,Binder,SPOT peptide array binding signal intensity
1,VYTRTAFQIPGDDKI,83.5

# Biological target: CaBzz1-D2
# Experiment: as above
# How it was run: as §1
row,Binder,SPOT peptide array binding signal intensity
1,VYTRTAFQIPGDDKI,26

# Biological target: CaCyk3
# Experiment: as above
# How it was run: as §1
row,Binder,SPOT peptide array binding signal intensity
1,VYTRTAFQIPGDDKI,≤ 0

# Biological target: CaFus1
# Experiment: as above
# How it was run: as §1
row,Binder,SPOT peptide array binding signal intensity
1,VYTRTAFQIPGDDKI,≤ 0

# Biological target: CaHof1
# Experiment: as above
# How it was run: as §1
row,Binder,SPOT peptide array binding signal intensity
1,VYTRTAFQIPGDDKI,≤ 0

# Biological target: CaHse1
# Experiment: as above
# How it was run: as §1
row,Binder,SPOT peptide array binding signal intensity
1,VYTRTAFQIPGDDKI,≤ 0

# Biological target: CaLsb1
# Experiment: as above
# How it was run: as §1
row,Binder,SPOT peptide array binding signal intensity
1,VYTRTAFQIPGDDKI,184

# Biological target: CaLsb4
# Experiment: as above
# How it was run: as §1
row,Binder,SPOT peptide array binding signal intensity
1,VYTRTAFQIPGDDKI,≤ 0

# Biological target: CaMyo5
# Experiment: as above
# How it was run: as §1
row,Binder,SPOT peptide array binding signal intensity
1,VYTRTAFQIPGDDKI,≤ 0

# Biological target: CaNbp2
# Experiment: as above
# How it was run: as §1
row,Binder,SPOT peptide array binding signal intensity
1,VYTRTAFQIPGDDKI,≤ 0

# Biological target: CaRvs167
# Experiment: as above
# How it was run: as §1
row,Binder,SPOT peptide array binding signal intensity
1,VYTRTAFQIPGDDKI,0.833

# Biological target: CaRvs167-3
# Experiment: as above
# How it was run: as §1
row,Binder,SPOT peptide array binding signal intensity
1,VYTRTAFQIPGDDKI,3.25

# Biological target: CaSho1
# Experiment: as above
# How it was run: as §1
row,Binder,SPOT peptide array binding signal intensity
1,VYTRTAFQIPGDDKI,≤ 0

# Biological target: CaSla1-D1-D2
# Experiment: as above
# How it was run: as §1
row,Binder,SPOT peptide array binding signal intensity
1,VYTRTAFQIPGDDKI,≤ 0

# Biological target: CaSla1-D3
# Experiment: as above
# How it was run: as §1
row,Binder,SPOT peptide array binding signal intensity
1,VYTRTAFQIPGDDKI,0.5

# Biological target: ScAbp1
# Experiment: as above
# How it was run: as §1
row,Binder,SPOT peptide array binding signal intensity
1,VYTRTAFQIPGDDKI,≤ 0

# Biological target: ScBbc1
# Experiment: as above
# How it was run: as §1
row,Binder,SPOT peptide array binding signal intensity
1,VYTRTAFQIPGDDKI,≤ 0

# Biological target: ScBem1-D1
# Experiment: as above
# How it was run: as §1
row,Binder,SPOT peptide array binding signal intensity
1,VYTRTAFQIPGDDKI,8

# Biological target: ScBzz1-D1
# Experiment: as above
# How it was run: as §1
row,Binder,SPOT peptide array binding signal intensity
1,VYTRTAFQIPGDDKI,17.5

# Biological target: ScBzz1-D2
# Experiment: as above
# How it was run: as §1
row,Binder,SPOT peptide array binding signal intensity
1,VYTRTAFQIPGDDKI,22.5

# Biological target: ScCyk3
# Experiment: as above
# How it was run: as §1
row,Binder,SPOT peptide array binding signal intensity
1,VYTRTAFQIPGDDKI,≤ 0

# Biological target: ScFus1
# Experiment: as above
# How it was run: as §1
row,Binder,SPOT peptide array binding signal intensity
1,VYTRTAFQIPGDDKI,≤ 0

# Biological target: ScHof1
# Experiment: as above
# How it was run: as §1
row,Binder,SPOT peptide array binding signal intensity
1,VYTRTAFQIPGDDKI,≤ 0

# Biological target: ScHse1
# Experiment: as above
# How it was run: as §1
row,Binder,SPOT peptide array binding signal intensity
1,VYTRTAFQIPGDDKI,≤ 0

# Biological target: ScLsb1
# Experiment: as above
# How it was run: as §1
row,Binder,SPOT peptide array binding signal intensity
1,VYTRTAFQIPGDDKI,601

# Biological target: ScLsb2
# Experiment: as above
# How it was run: as §1
row,Binder,SPOT peptide array binding signal intensity
1,VYTRTAFQIPGDDKI,895

# Biological target: ScLsb3
# Experiment: as above
# How it was run: as §1
row,Binder,SPOT peptide array binding signal intensity
1,VYTRTAFQIPGDDKI,≤ 0

# Biological target: ScLsb4
# Experiment: as above
# How it was run: as §1
row,Binder,SPOT peptide array binding signal intensity
1,VYTRTAFQIPGDDKI,≤ 0

# Biological target: ScMyo3
# Experiment: as above
# How it was run: as §1
row,Binder,SPOT peptide array binding signal intensity
1,VYTRTAFQIPGDDKI,0.5

# Biological target: ScMyo5
# Experiment: as above
# How it was run: as §1
row,Binder,SPOT peptide array binding signal intensity
1,VYTRTAFQIPGDDKI,≤ 0

# Biological target: ScNbp2
# Experiment: as above
# How it was run: as §1
row,Binder,SPOT peptide array binding signal intensity
1,VYTRTAFQIPGDDKI,≤ 0

# Biological target: ScPex13
# Experiment: as above
# How it was run: as §1
row,Binder,SPOT peptide array binding signal intensity
1,VYTRTAFQIPGDDKI,≤ 0

# Biological target: ScRvs167
# Experiment: as above
# How it was run: as §1
row,Binder,SPOT peptide array binding signal intensity
1,VYTRTAFQIPGDDKI,1.83

# Biological target: ScSho1
# Experiment: as above
# How it was run: as §1
row,Binder,SPOT peptide array binding signal intensity
1,VYTRTAFQIPGDDKI,≤ 0

# Biological target: ScSla1-D1-D2
# Experiment: as above
# How it was run: as §1
row,Binder,SPOT peptide array binding signal intensity
1,VYTRTAFQIPGDDKI,≤ 0

# Biological target: ScSla1-D3
# Experiment: as above
# How it was run: as §1
row,Binder,SPOT peptide array binding signal intensity
1,VYTRTAFQIPGDDKI,10.5

# Biological target: SpAbp1-D1
# Experiment: as above
# How it was run: as §1
row,Binder,SPOT peptide array binding signal intensity
1,VYTRTAFQIPGDDKI,1

# Biological target: SpBbc1
# Experiment: as above
# How it was run: as §1
row,Binder,SPOT peptide array binding signal intensity
1,VYTRTAFQIPGDDKI,≤ 0

# Biological target: SpBzz1-D1
# Experiment: as above
# How it was run: as §1
row,Binder,SPOT peptide array binding signal intensity
1,VYTRTAFQIPGDDKI,75.5
